Only some compounds are listed: those with a hit (about 2.2% of all), similar ones and a draw of the others.
JMJD2C inh = blocks human GASC-1 demethylase activity; GST-JMJD2C(1-420) H3K9me3 demethylation, DELFIA europium; inhibition, % at 2.35 µM; Q9H3R0; hit rate 0.069% among 330,000;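 active = more than half of a compound's replicate wells show inhibition beyond 50%, single wells judged on their own value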;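 also: signal counts dimethyl H3K9 product captured on neutravidin plate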
V-ATPase pHluor = alters yeast V-ATPase proton transport; S. cerevisiae, pHLuorin cytosolic pH fluorescence; response, % at 10 µM; hit rate 0.37% among 350,000; in the data active = response mostly above about 7.3%, no sharp cut-off; inactive = mostly below about 5.4%; also: actives read high
Exocytosis inh = lytic granule exocytosis inhibition; TALL-104 LAMP-1 surface exposure, flow cytometry; cells stimulated with thapsigargin and PMA; hit rate 0.66% among 360,000; AID 651702; inhibition, % at 10 µM;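 active = inhibition above about 55%, limit read from the data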
MEX-5 binding = C. elegans MEX-5 TCR-2 RNA binding activity | Q9XUB2 | hit rate 0.38% among 300,000 | MEX-5/FITC-TCR2 RNA binding, fluorescence polarization; hits give low values | AID 1832 | activity score (negative = inhibition of binding), % at 10 µM;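 active = inhibition past about -25% in most replicates, and total fluorescence under double the plate's negative control median, limit read from the data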
VLA-4 inh = inhibition in a human VLA-4 binding assay | VLA-4 expressing cells, ligand binding flow cytometry | inhibition, % (about 7 µM as worked out from the volumes in the protocol) | hit rate 0.2% among 330,000 | AID 2557; in the data active = inhibition above about 50%
Target sequence (P13612 whole entry, looked up): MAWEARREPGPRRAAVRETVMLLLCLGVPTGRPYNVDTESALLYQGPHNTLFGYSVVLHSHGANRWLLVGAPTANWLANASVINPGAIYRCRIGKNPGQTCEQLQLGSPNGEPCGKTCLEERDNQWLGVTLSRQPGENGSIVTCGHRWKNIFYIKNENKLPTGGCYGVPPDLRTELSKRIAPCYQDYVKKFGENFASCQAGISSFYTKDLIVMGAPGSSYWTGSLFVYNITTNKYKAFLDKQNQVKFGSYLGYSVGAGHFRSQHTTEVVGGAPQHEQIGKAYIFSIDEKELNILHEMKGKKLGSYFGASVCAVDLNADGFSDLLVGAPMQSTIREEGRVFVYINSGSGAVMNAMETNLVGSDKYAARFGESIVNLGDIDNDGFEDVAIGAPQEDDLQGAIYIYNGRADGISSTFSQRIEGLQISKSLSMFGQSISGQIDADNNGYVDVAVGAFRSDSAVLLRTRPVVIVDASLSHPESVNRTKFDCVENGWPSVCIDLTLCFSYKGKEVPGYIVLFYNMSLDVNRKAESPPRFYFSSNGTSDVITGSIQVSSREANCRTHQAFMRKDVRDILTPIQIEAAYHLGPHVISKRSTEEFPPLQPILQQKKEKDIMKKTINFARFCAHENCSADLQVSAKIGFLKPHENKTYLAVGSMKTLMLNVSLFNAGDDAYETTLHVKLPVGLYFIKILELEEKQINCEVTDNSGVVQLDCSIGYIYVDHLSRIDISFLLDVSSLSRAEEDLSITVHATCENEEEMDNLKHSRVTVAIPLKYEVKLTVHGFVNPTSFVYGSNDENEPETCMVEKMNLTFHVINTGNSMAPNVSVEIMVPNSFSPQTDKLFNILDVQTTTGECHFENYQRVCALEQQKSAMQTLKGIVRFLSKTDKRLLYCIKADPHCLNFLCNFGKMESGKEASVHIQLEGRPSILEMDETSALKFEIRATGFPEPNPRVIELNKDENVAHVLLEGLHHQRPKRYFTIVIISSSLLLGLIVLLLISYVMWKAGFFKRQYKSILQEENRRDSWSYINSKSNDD
HTR2A ag = agonists of mouse serotonin 5-HT2A receptor (HTR2A). P35363. CHO-K1 mHTR2A beta-arrestin complementation, luminescence; percent of 30 µM serotonin response. activation, % at 7.6 µM. hit rate 0.66% among 360,000. AID 624169;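 active = activation above a run cutoff, the mean activation of all tested compounds plus 3 SD, cut at about 14% in these data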
VATPase regulator = modulates yeast V-ATPase proton transport. shares compounds with V-ATPase pHluor. S. cerevisiae pHLuorin cytosolic pH. AID 602197. response, % at 10 µM. hit rate 2% among 980; in the data active = response above about 24%
Large screens that a line does not name were inactive (follow-up assays come after a bar, where shown).

O=C1CC(=O)C(n2cncn2)C(c2c(F)cccc2Cl)C1 (stereo not given)	none
COc1ccc(C(=O)Oc2c(C)occc2=O)cc1OC	V-ATPase pHluor 21 | VATPase regulator inactive
Cc1cc(C)c(NC(=O)CSc2nc3ccc(N4C(=O)c5ccccc5C4=O)cc3s2)c(C)c1	V-ATPase pHluor 9.0 | VATPase regulator inactive
Cc1cc(=O)[nH]n(CCO)c1=O	V-ATPase pHluor 13 | VATPase regulator inactive
CCOC(=O)Cn1c(=O)c(-c2ccccc2N)nc2ccccc21	none | VATPase regulator inactive
CCOC(=O)N1CCN(C(=O)c2cc3n(n2)C(C(F)(F)F)CC(c2ccc4c(c2)OCO4)N3)CC1 (stereo not given)	V-ATPase pHluor 7.4 | VATPase regulator inactive
CCOC(=O)C(CCCOc1ccc(C)cc1)C(=O)OCC	V-ATPase pHluor 9.6 | VATPase regulator inactive
CN1C(=O)[C@@H]2C[C@@]3([C@@]45C[C@H]6C(=O)N(C)[C@@H](Cc7ccccc7)C(=O)N6[C@@H]4Nc4ccccc45)c4ccccc4N[C@H]3N2C(=O)[C@@H]1Cc1ccccc1	none
S=C(Nc1ccccc1)Nc1ccc(Cl)cc1Cl	none
O=C1C(C=NC2CC2)=C(O)c2ccccc21	V-ATPase pHluor 9.8 | VATPase regulator inactive
Cc1cccc(C(=O)N[C@H](C(=O)NCCc2ccc(S(N)(=O)=O)cc2)C(C)C)c1	none
C[C@@H](C(=O)N1CCN(Cc2ccc3c(c2)OCO3)CC1)n1nnc2ccccc2c1=O	V-ATPase pHluor 24 | VATPase regulator inactive
O=C1CC(=O)C(n2cncn2)C(c2ccc(Cl)cc2)C1 (stereo not given)	V-ATPase pHluor 7.5 | VATPase regulator inactive
COc1cc(C(=O)OCC(=O)Nc2c(F)cccc2F)cc(OC)c1C	none
Cc1ccccc1C([O-])=Nc1ccc[n+](-c2nc3ccccc3nc2NS(=O)(=O)c2ccccc2)c1	none (no result: V-ATPase pHluor, Exocytosis inh, HTR2A ag)
CCc1ccc[n+](-c2[nH]c(=O)sc2/C=N/N=C(\N)[O-])c1	none
O=C(OCC(=O)N1CCOCC1)c1ccc(Cl)cc1[N+](=O)[O-]	none
Cc1ccccc1OCC(=O)NNC(=O)Cc1ccc(S(=O)(=O)N2CCOCC2)s1	V-ATPase pHluor 18 | VATPase regulator inactive
CCOC(=O)Cc1cc(=O)n2[nH]c(C)c(-c3ccccc3OC)c2n1	V-ATPase pHluor 19 | VATPase regulator inactive
COc1ccc(C2(O)C(=O)Nc3ccc(C)cc32)cc1 (stereo not given)	none
CC(=NNc1nc2ccccc2o1)c1ncccn1	none (no result: JMJD2C inh, MEX-5 binding, VLA-4 inh)
CN(CC(=O)Nc1ccccc1Br)C(=O)c1sccc1-c1ccccc1	none (no result: MEX-5 binding)
CC1(C)CCc2cc(-c3ccnc(=S)[nH]3)ccc2O1	none
COc1ccc(Cl)cc1NC(=O)Cn1c(=O)oc2ccccc21	none
N#Cc1ccc(S(=O)(=O)N2CCCCC2c2cc(C(=O)N3CCOCC3)no2)cc1 (stereo not given)	none (no result: JMJD2C inh, V-ATPase pHluor, MEX-5 binding, VLA-4 inh)
CCn1c(C)nc2cc(C(=O)N/N=C/c3cccc(O)c3O)ccc21	none
COCCOC(=O)c1c(NC(=O)CNCc2ccco2)sc(C(N)=O)c1C	V-ATPase pHluor 10 | VATPase regulator inactive
CCn1c(C)c(P(c2ccccc2)c2ccccc2)[n+]2ccccc12	none
O=S(=O)(NC1=NCCC1)c1ccc(F)cc1F	V-ATPase pHluor 9.1 | VATPase regulator inactive
Cc1nn(CC(=O)OCC(=O)NCCc2ccc(F)cc2)c(C)c1[N+](=O)[O-]	V-ATPase pHluor 9.9 (no result: MEX-5 binding) | VATPase regulator inactive
CCOc1ccc(N2C(=O)CC(N3CCOCC3)C2=O)cc1 (stereo not given)	none
COc1cccc(CNC(=O)CCC2CCCN(C(=O)c3ccc(C)nc3)C2)c1 (stereo not given)	V-ATPase pHluor 9.9 | VATPase regulator inactive
O=C(Nc1ccccc1C(=O)Nc1ccc2c(c1)OCO2)c1ccco1	none
COc1ccc(C(=O)NCCn2cc(SCC(=O)N3CCOCC3)c3ccccc32)cc1	none
COc1ccc(C)cc1S(=O)(=O)NCC(c1ccc2c(c1)OCO2)N1CCOCC1 (stereo not given)	V-ATPase pHluor 11 | VATPase regulator inactive
Cc1cc(NC(=O)CNCC(c2ccccc2)N(C)C)c([N+](=O)[O-])cc1C (stereo not given)	none
Cc1nnc(SC(C)C(=O)N(C)C2CCCCC2)n1N (stereo not given)	V-ATPase pHluor 7.1 (no result: MEX-5 binding) | VATPase regulator inactive
O=C(O)CNC(=O)C(c1ccccc1)c1ccccc1	V-ATPase pHluor 11 | VATPase regulator inactive
COc1ccccc1N1CCN(C(=O)C2CCN(S(=O)(=O)c3ccc4c(c3)CC(C)N4C(C)=O)CC2)CC1 (stereo not given)	none
O=C(c1ccc(Cl)cc1)[C@@H]1[C@@H]2C(=O)N(c3ccccc3)C(=O)[C@@H]2C2c3ccccc3C=NN21 (stereo not given in full)	V-ATPase pHluor 10 | VATPase regulator inactive
CCOC(=O)c1ccc(CC(=O)c2oc3cc(O)ccc3c2C)o1	none
CCCc1nc2sc3c(c2c(=O)n1NC(=O)CCC(=O)O)CCCC3	V-ATPase pHluor 8.6 | VATPase regulator inactive
NCCCSC1=NCCCN1	none | VATPase regulator inactive
CCOc1ccc(N(CC(=O)Nc2ccc(C)cc2)S(=O)(=O)c2c(C)[nH]c(=O)[nH]c2=O)cc1	none
CCOC(=O)Cn1cc(C(=O)C(=O)N2CCOCC2)c2ccccc21	none
COCCn1c(SCC(=O)NNC(=O)c2ccccc2)nc2ccccc21	V-ATPase pHluor 12 (no result: MEX-5 binding) | VATPase regulator inactive
COCCn1c(SCC(=O)OC(C)C)nnc1-c1ccccc1	V-ATPase pHluor 9.9 | VATPase regulator inactive
N#CCCN(Cc1cccnc1)S(=O)(=O)c1ccc(S(=O)(=O)NC2CCCCC2)cc1	V-ATPase pHluor 8.6 | VATPase regulator inactive
COc1ccccc1C(=O)NCCC(=O)N(Cc1ccco1)Cc1cccs1	none
Cc1ccccc1-n1c(SCC(=O)c2c(N)n(C3CC3)c(=O)[nH]c2=O)nnc1N1CCOCC1	none (no result: MEX-5 binding)
CCOc1ccc(CCNC(=O)COC(=O)c2ccc(S(=O)(=O)N3CCCC3)cc2)cc1OCC	none
O=C(NC1CCCCC1)Sc1ccc(Cl)cc1	V-ATPase pHluor 8.0 | VATPase regulator inactive
Cn1c(N)nc2nc(CCc3ccccc3)c(=O)[nH]c2c1=O	none
